This note sets out measurements from PubChem BioAssay (NCI).

Compounds without any hit were thinned out: in the full panel of roughly 83,000, 20% have a hit.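 Cell lines were cultured in 96-well plates, exposed to a single compound concentration, and assessed for percent growth 48 hours later.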 A number with no mark means an inactive call. Active and inactive are the calls of the source. How the source made its calls: active means growth percent below 10; inactive means the rest.

In this assay the test system is HL-60(TB) leukemia. The experiment in a line: NCI-60 one-dose screen, 48 h (100 = growth as untreated, 0 = no growth, -100 = all killed). Particulars: 10 µM unless noted.
On to `COc1cccc2c(=O)c3c(sc12)c(NCCCNCCO)nc1ccccc13`, for which the growth is 59.8%. Then `CN1CCN(c2ccc(Nc3c4ccccc4nc4ccccc34)cc2)CC1`, with 119%; and `CN(C)CCOc1ccccc1NC1=C(Cl)C(=O)C(Nc2ccccc2OCCN(C)C)=C(Cl)C1=O`, with -18.9% (active); and `CNC1(C#N)CCN(Cc2ccccc2)CC1`, with 168%. The value for `COc1cnc2c(c1)C(=O)c1c-2n(CCCN2CCN(C)CC2)c(=O)c2cc(Cl)ccc12` was 50.6%. Then `O=c1oc2ccc(Cl)cc2c(=O)n1-c1ccc(Cl)cc1F`, with -44.5% (active); and `C=CCn1c(SCC(=O)Nc2ccc(/C(C)=N\O)cc2)nnc1-c1cc(-c2ccc(OC)cc2)nc2ccccc12`, with -39.2% (active); and `CCN1CCN(C(=O)[C@]23CCC(C)(C)C[C@@H]2C2=CC[C@@H]4[C@@]5(C)C/C(=C/c6cccnc6)C(=O)C(C)(C)[C@@H]5CC[C@@]4(C)[C@]2(C)CC3)CC1`, with -37.3% (active). As to `O=C(Nc1cccnc1Nc1ccc(Cl)cc1)c1cn(Cc2cccc(Oc3ccccc3)c2)nn1`, the growth is 12.9%. The value for `O=C1c2cc(Br)ccc2Oc2cc([N+](=O)[O-])ccc2N1c1ccc(I)cc1F` was 81.2%; that for `C/C1=C\CCC2(C)OC2CC2CCC(C)(O)C(CC1)C2(C)C` (stereo not given) was 142%. The value for `O=S(=O)(NCCNc1nccc(-c2c(-c3cccc(F)c3)nc3occn23)n1)c1ccc(C(F)(F)F)cc1` was 106%; that for `CC(C)CCc1nc2ccc(NCc3ccc(OCCN4CCC(C)CC4)cc3)cc2[nH]1` was 84.8%; that for `Cc1[nH]c(C(=O)Nc2ccc(C(=O)N3CCNCC3)cc2OC(C)C)c(Cl)c1Cl` was 57.4%. Then `O=C(N/N=C/c1ccc(Oc2ccccc2)cc1)c1cnn2c1NC(c1ccccc1)C2` (stereo not given), with 78.6%; and `Cc1cnc([C@]23CC[C@@H](C)[C@H](C)[C@H]2C2=CC[C@@H]4[C@@]5(C)Cc6c([nH]c7ccccc67)C(C)(C)[C@@H]5CC[C@@]4(C)[C@]2(C)CC3)o1`, with 38.2% [100 µM]. On to `CCN(Cc1ccccc1)C1CCN(Cc2cc(Br)ccc2O)CC1`, for which the growth is 50.1%. Then `CCOC(=O)c1c(NC(=S)Nc2ccc([N+](=O)[O-])cc2)sc2c1CCCCC2`, with 70.5%; and `N#Cc1cccc(C2C3=C(COC3=O)N(CCO)c3cc4c(cc32)CCC4)c1` (stereo not given), with -27.2% (active); and `COc1cccc(Cc2nn3cc(-c4ccccc4)nc3s2)c1`, with 69.9%. Turning to `CC1/C=C/C=C/C=C/C=C/C=C/C=C/C=C/C(O[C@@H]2O[C@H](C)[C@H](O)[C@@H](O)[C@@H]2N)CC(O)C(C(=O)O)C(O)CC(=O)CC(O)CC(O)CC(O)CC(=O)CCCC(=O)CC(=O)OC1C(C)CC(C)C(O)CC(=O)c1ccc(N)cc1` (stereo not given in full), the growth was -60.3% (active). Consider `CCn1c(Cc2ccccc2Nc2c(Cl)cccc2Cl)nnc1SCC(=O)NN1C(=O)/C(=C/c2cc(OC)c(O)c(OC)c2)SC1=S`, for which the growth was -1.07% (active). The value for `O=C1Nc2ccccc2/C1=C/c1cn(CCCn2c3ccccc3c(=O)c3ccccc32)c2ccccc12` was 84%.

In the case of `O=C(Nc1ccccc1)C(CCCCN1C(=O)c2ccccc2C1=O)N1C(=O)c2ccccc2C1=O` (stereo not given), the growth is 104%. The value for `CCC(c1ccc(O)cc1)C(CC)c1ccc(O)c(F)c1` (stereo not given) was 56.1%. The value for `Fc1ccc(COc2ccc(Nc3ncnc4sc5c(c34)CCCC5)cc2)cc1` was 87.4%; that for `CC(C)(C)[Si](C)(C)OC1[C@@H](O[Si](C)(C)C(C)(C)C)[C@@H](CNC(=O)NC(=O)NC(=O)CI)O[C@H]1n1cnc2c(NC(=O)Nc3ccccc3)ncnc21` (stereo not given in full) was -67.1% (active).

On to `CN1CCn2c(c(Sc3ccc(C(=O)NO)cc3)c3ccccc32)C1=O`, for which the growth was -1.35% (active).

As for `C#CC(C(C)C)N(CCO)CCCC` (stereo not given), the growth is 108%.

Regarding `c1cn2cc(-c3ccc4ncn(C5CCCCC5)c4c3)nc(-c3ccc4c(c3)ncn4C3CCCCC3)c2n1`, the growth is -42.2% (active). `C[C@]12CCc3nc(Nc4ccc(O)cc4)sc3C1=CC[C@@H]1[C@@H]2CC[C@]2(C)/C(=N/NC(N)=S)CC[C@@H]12`: the growth was -4.61% (active).

Take `O=C(CN1CCN(c2ccc(Cl)cc2)CC1)N1CCN(c2nnc(-c3ccc(Cl)cc3)c(-c3ccc(Cl)cc3)n2)CC1`: the growth was 41.4%.

In the case of `c1ccc(Cn2cc3c(c2)-c2nc(Nc4ccccc4)ncc2CC3)cc1`, the growth is 79.4% [100 µM]. As for `CN1CCN(c2ccc(-c3cc4c(Nc5ccc(F)c(Cl)c5)ncnn4c3)cc2)CC1`, the growth is 1.68% (active). The value for `Cn1cnc([N+](=O)[O-])c1N1c2ccncc2Sc2ccncc21` was 87.5%; that for `Cc1ccc(CNc2c3ccccc3nc3cc(NC(=O)CCN4CCCC4)ccc23)cc1` was -64.3% (active). `O=C(/C=C/c1ccc2c(c1)OCO2)c1c(O)c2ccccc2oc1=O`: the growth was 77.8%. Then `COc1cc(C(C)c2ccc3c(ccn3C)c2)cc(OC)c1OC` (stereo not given), with -12.1% (active).

Consider `CCCCN(CCCC)c1ccc(C(=NC(C)CCCN(CC)CC)c2ccc(N(C)C)cc2)cc1` (stereo not given), for which the growth is -32.1% (active).

Take `CCOc1ccc(-c2cnnn2-c2nonc2-n2cccc2)cc1`: the growth was -23.8% (active).
